Data on 16 molecules can be found in PubChem BioAssay.

A short description of experiment [1]: A549 cell viability effects, profiling panel, calcein-AM fluorescence, 48 h, basal (AID 1162). Particulars: higher = more signal.
Experiment [2] in a line: adipocyte viability effects, profiling panel, cell-based, 3T3-L1 adipocytes, calcein-AM fluorescence, 48 h, basal (AID 1163). Particulars: 3T3-L1 adipocytes viability, higher = more signal.
Experiment [3] is described as follows: HepG2 cell viability effects, profiling panel, calcein-AM fluorescence, 48 h, basal (AID 1164). The following applies: higher = more signal.
Experiment [4] can be described thus: MM1S cell viability effects, profiling panel, calcein-AM fluorescence, 48 h, basal (AID 1165).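 Note: viability of MM1S multiple myeloma cells under basal unstimulated conditions.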 Particulars: higher = more signal.
Experiment [5] in a line: basal RPMI8226 viability, no added stimulus, profiling panel, cell-based, calcein-AM fluorescence, 48 h, PK04 Diversity Set (AID 1166).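 Note: cells grown under basal conditions without added stimulus.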 Particulars: higher = more signal; RPMI8226 myeloma viability, calcein-AM fluorescence, 48 h unless noted.
Experiment [6] in a line: basal HepG2 mitochondrial membrane potential changes, profiling panel, cell-based, JC-1 fluorescence, 24 h, 100 nL compound (AID 1167). Particulars: higher = more signal.
A short description of experiment [7]: basal 3T3-L1 adipocyte mitochondrial potential changes, profiling panel, cell-based, JC-1 fluorescence, 3T3-L1 adipocytes, 24 h, 100 nL compound (AID 1168). Particulars: JC-1 mitochondrial fluorescence; higher = more signal, called active from +8 up or from −8 down unless noted.
Experiment [8] can be described thus: basal RPMI8226 mitochondrial membrane potential changes, profiling panel, cell-based, JC-1 fluorescence, 24 h, 100 nL compound (AID 1169). The following applies: higher = more signal; RPMI8226 myeloma, JC-1 mitochondrial potential fluorescence, 24 h unless noted.
A short description of experiment [9]: basal MM1S mitochondrial membrane potential changes, profiling panel, cell-based, JC-1 fluorescence, 24 h, 100 nL compound (AID 1170). Particulars: higher = more signal.
Experiment [10] in a line: A549 lung cancer cell viability effects, profiling panel, resazurin fluorescence, 24 h, PK04 Diversity Set (AID 1171). Particulars: higher = more signal, called active from +8 up or from −8 down unless noted.

Calls of active or inactive are those of the source.
Note: test concentration not given here.

As for `C=C(CC1(C(C)NP(=O)(c2ccccc2)c2ccccc2)CC1)c1ccccc1` (stereo not given), the z-score in [1] is -2.12; in [2] it was 0.844; in experiment [3] it was -1.07; in experiment [4], -3.18; in experiment [5] it was -4.71; in experiment [6], -2.36. Also, the z-score in experiment [7] was -0.793 (inactive); in experiment [8], -0.819; in [9] it was -0.133; in experiment [10], 2.93 (inactive).
`COC(=O)[C@H]1[C@@H](O)[C@@]2(O)c3c(OC)cc(OC)cc3O[C@@]2(c2ccc(OC)cc2)[C@@H]1c1ccccc1`: the z-score is -2.35 in experiment [1]; -1.63 in experiment [2]; -2.23 in experiment [3]; -3.46 in experiment [4]; -3.35 in [5]; -2.69 in [6]. Also, the z-score was -0.0573 (inactive) in experiment [7], -0.727 in [8], -1.19 in experiment [9] and -4.41 (inactive) in experiment [10].
As for `COC(=O)[C@@]1(Cc2ccccc2)[C@H]2c3cc(C(=O)N(C)C)n(C)c3C[C@H]2CN1C(=O)c1ccccc1`, the z-score was -1.73 in experiment [1]; -0.537 in experiment [2]; -0.189 in experiment [3]; 0.0394 in experiment [4]; -1.19 in experiment [5]; 0.0427 in experiment [6]. In addition, the z-score in [7] is -0.078 (inactive); in experiment [8], -0.318; in experiment [9] it was -0.437; in experiment [10], 0.0026 (inactive).
With `OCc1ccc(C2=CC(C3CC3)N(Cc3sc4ccccc4c3Cl)CC2)cc1` (stereo not given), the z-score in [1] is -1.09; in experiment [2] it was 0.656; in experiment [3] it was -0.328; in experiment [4] it was -3.17; in experiment [5], -3.29; in experiment [6], 0.353. Besides, the z-score in [7] is 0.501 (inactive); in experiment [8] it was -0.913; in experiment [9], -0.434; in experiment [10] it was -0.497 (inactive).
Take `COC(=O)[C@H]1C(=O)c2ccccc2O[C@@](C(=O)OC)(c2ccccc2)[C@@H]1c1ccccc1`: the z-score in [1] is -0.513; in experiment [2] it was -0.328; in experiment [3] it was 0.159; in experiment [4], -1.16; in [5] it was -0.144; in experiment [6] it was -0.598. For the same molecule, the z-score in experiment [7] is -0.31 (inactive); in experiment [8], -0.203; in [9], 0.271; in experiment [10], -0.002 (inactive).
In the case of `OCc1ccc(C2=CC(c3cccs3)N(Cc3cccc(OC(F)(F)F)c3)CC2)cc1` (stereo not given), the z-score is 1.08 in experiment [1]; 0.314 in experiment [2]; -0.65 in experiment [3]; -2.61 in experiment [4]; -0.633 in [5]; -2.28 in experiment [6]. Further, the z-score is 0.0997 (inactive) in experiment [7], -0.0311 in [8], 0.518 in experiment [9] and 0.439 (inactive) in experiment [10].
In the case of `COC(=O)[C@H]1[C@H](c2ccccc2)C(=O)[C@]2(O)c3ccccc3O[C@@]12c1ccccc1`, the z-score is 0.594 in experiment [1]; 0.833 in experiment [2]; -0.0328 in experiment [3]; 0.391 in experiment [4]; 0.001 in [5]; 0.338 in experiment [6]. Moreover, the z-score in [7] is -0.113 (inactive); in experiment [8] it was 0.289; in experiment [9] it was -0.0594; in experiment [10], -1.73 (inactive).
For the molecule `COC(=O)[C@@]1(Cc2ccc(F)cc2)[C@H]2c3cc(C(=O)N(C)C)[nH]c3C[C@H]2CN1C(=O)c1ccccc1`, the z-score was -0.632 in experiment [1]; -0.597 in [2]; 0.337 in experiment [3]; 0.334 in experiment [4]; -0.425 [setting not given] in experiment [5]; 0.174 in [6]. The z-score in experiment [7] is 0.0376 [setting not given] (inactive); in experiment [8], -0.101 [setting not given]; in experiment [9], -0.872; in experiment [10], -0.868 [setting not given] (inactive).
In the case of `CCOC(=O)[C@H]1CC=C2C(=O)Oc3ccccc3[C@@H]21`, the z-score in experiment [1] is -0.961; in experiment [2] it was -0.214; in experiment [3], -1.13; in [4], -1.35; in experiment [5] it was -0.132; in experiment [6], -0.417. The z-score is 0.846 (inactive) in experiment [7], 0.979 in experiment [8], -1.08 in [9] and 0.991 (inactive) in [10].
Take `C=C(CC1(CNP(=O)(c2ccccc2)c2ccccc2)CC1)c1ccccc1`: the z-score in [1] was -1.21; in experiment [2], -0.457; in experiment [3], -1.36; in [4] it was -0.159; in [5], -0.614; in experiment [6], -1.41. Moreover, the z-score in [7] is -0.531 (inactive); in [8], 0.29; in experiment [9], -0.987; in experiment [10], 0.344 (inactive).
Regarding `CCCc1cc2c(n1Cc1cccc(Cl)c1)C(C)C1CN(C(=O)c3ccccc3)C(C)(C(=O)OC)C21` (stereo not given), the z-score in experiment [1] was -1.22; in experiment [2] it was -0.278; in experiment [3] it was 0.101; in experiment [4] it was -2.71; in experiment [5] it was -4.69; in experiment [6] it was 1.4. For the same molecule, the z-score in experiment [7] is -1.82 (inactive); in experiment [8] it was -0.795; in experiment [9], -1.61; in experiment [10], -0.474 (inactive).
With `CCCc1cc2c(n1Cc1ccc(C)cc1)C(C)C1CN(C(=O)c3ccccc3)C(C)(C(=O)OC)C21` (stereo not given), the z-score in [1] is 0.345; in [2] it was -0.441; in experiment [3], 1.11; in experiment [4], -2.84; in [5], -4.73; in experiment [6] it was 2.34. For the same molecule, the z-score is -0.268 (inactive) in [7], 0.00271 in experiment [8], -1.59 in experiment [9] and -1.58 (inactive) in [10].
Turning to `CN1CCc2nc(CO)c(CO)cc2C1`, the z-score in experiment [1] was 1.18; in experiment [2] it was 0.593; in experiment [3], 0.0749; in experiment [4], -1.02; in experiment [5] it was 0.672; in experiment [6] it was 0.302. Besides, the z-score is -0.23 (inactive) in experiment [7], 0.38 in [8], 1.04 in [9] and 0.515 (inactive) in experiment [10].
On to `CCOC(=O)[C@H]1CC=C2C(=O)Oc3ccc(Br)cc3[C@@H]21`, for which the z-score in experiment [1] is -2.46; in experiment [2] it was -0.556; in [3], -2.35; in experiment [4] it was -2.9; in [5] it was -3.93; in experiment [6], 1.36. Besides, the z-score in experiment [7] was 0.599 (inactive); in experiment [8], 0.407; in experiment [9], 0.132; in experiment [10], 0.234 (inactive).
On to `CCCc1cc2c(n1CCO)C(C)C1CN(C(=O)c3ccccc3)C(C)(C(=O)OC)C21` (stereo not given), for which the z-score in experiment [1] is -0.981; in experiment [2], 0.348; in [3], 0.436; in experiment [4] it was -1.38; in [5], -0.875; in [6], 0.156. Besides, the z-score is -0.962 (inactive) in experiment [7], 0.719 in experiment [8], -0.379 in [9] and -1.04 (inactive) in experiment [10].
`CN1CCC(c2ccc(CO)cc2)=CC1C1CC1` (stereo not given): the z-score in experiment [1] was 0.169; in experiment [2], -0.228; in experiment [3], 0.061; in [4], -1.25; in experiment [5], 0.0447; in [6] it was -0.851. The z-score in experiment [7] was -0.625 (inactive); in experiment [8], 0.604; in [9], -0.409; in experiment [10], -0.374 (inactive).
